From PubChem BioAssay come the findings set out here.

A short description of assay [1]: antimalarial activity against Dd2 strain (AID 2302;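 active = growth inhibition above 50% at the single 2 µM test dose, taken to imply half-maximal potency below 2 µM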;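 note: 0% = DMSO untreated growth and 100% = chloroquine plus artemisinin killed control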). The settings on record: P. falciparum Dd2 in RBCs, LDH growth readout, 72 h; at 2 µM; stronger effect = higher value.
A short description of assay [2]: HepG2 cytotoxicity, primary screen, cytotoxicity control for P. falciparum antimalarial project, cell-based, ATP luminescence (AID 2303;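 active = inhibition above 50%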;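 note: 0% = DMSO wells and 100% = digitonin-killed cells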). The settings on record: HepG2 viability, 24-48 h, at 10 µM, stronger effect = higher value.
Assay [3] deals with L-lactate dehydrogenase (Plasmodium falciparum (isolate CDC / Honduras)) (UniProt Q27743). As to the kind of experiment: PfLDH activity inhibition – cell lysate, 3D7 strain, counter-screen for P. falciparum growth inhibition project (AID 2304).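 Note: 0% = vehicle and 100% = reference inhibitor.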 The settings on record: P. falciparum 3D7 crude extract, LDH APAD/NBT absorbance; at 2 µM; stronger effect = higher value. On the technique in general: A counterscreen serves to expose hits that act by an unwanted route or on another target.
Sequence of L-lactate dehydrogenase (Plasmodium falciparum (isolate CDC / Honduras)) (Q27743 whole entry, looked up): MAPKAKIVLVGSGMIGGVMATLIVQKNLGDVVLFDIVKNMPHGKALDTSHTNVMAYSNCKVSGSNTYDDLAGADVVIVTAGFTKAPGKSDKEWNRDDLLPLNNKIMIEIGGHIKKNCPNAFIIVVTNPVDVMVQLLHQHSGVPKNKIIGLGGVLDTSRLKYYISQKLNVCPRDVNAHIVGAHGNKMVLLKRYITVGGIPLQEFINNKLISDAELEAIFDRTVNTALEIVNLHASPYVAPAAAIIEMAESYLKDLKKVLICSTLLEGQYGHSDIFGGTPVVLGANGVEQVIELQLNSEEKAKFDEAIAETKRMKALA

Assay [4] is described as follows: inhibition of 3D7 malaria parasite growth – strain 3D7 (AID 2306).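 Note: 0% = DMSO wells and 100% = chloroquine plus artemisinin control wells.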 The settings on record: P. falciparum 3D7 erythrocytic growth, LDH absorbance, 72 h; at 2 µM; stronger effect = higher value.
Assay [5] deals with Calcium-dependent protein kinase 1 (Plasmodium falciparum (isolate 3D7)) (UniProt P62344). The experiment in a line: PfCDPK1 kinase inhibitors, biochemical, TCAMS library (AID 1159585; cut-off not given, nearly all actives have IC50 up to about 0.98 µM;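 note: inhibitors leave more ATP so luminescence rises with inhibition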). Conditions: recombinant PfCDPK1, Kinase-Glo ATP depletion luminescence. For orientation: Kinase-Glo measures the ATP left after a reaction by luminescence.
Sequence of Calcium-dependent protein kinase 1 (Plasmodium falciparum (isolate 3D7)) (P62344 whole entry, looked up): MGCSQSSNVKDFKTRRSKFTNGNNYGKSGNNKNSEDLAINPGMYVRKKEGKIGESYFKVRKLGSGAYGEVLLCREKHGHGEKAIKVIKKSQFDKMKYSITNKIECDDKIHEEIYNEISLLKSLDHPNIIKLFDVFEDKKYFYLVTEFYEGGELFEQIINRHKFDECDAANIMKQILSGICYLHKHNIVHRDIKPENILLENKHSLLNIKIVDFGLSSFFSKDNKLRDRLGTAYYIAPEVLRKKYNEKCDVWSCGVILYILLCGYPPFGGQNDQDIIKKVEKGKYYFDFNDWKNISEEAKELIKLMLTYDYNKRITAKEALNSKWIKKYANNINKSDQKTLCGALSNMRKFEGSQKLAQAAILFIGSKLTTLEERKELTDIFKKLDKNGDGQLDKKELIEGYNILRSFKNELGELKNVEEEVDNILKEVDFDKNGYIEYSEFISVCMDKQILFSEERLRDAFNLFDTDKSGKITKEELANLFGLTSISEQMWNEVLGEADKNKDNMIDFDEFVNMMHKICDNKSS
Assay [6] deals with Plasmodium falciparum protein kinase 6 (PK6, PF3D7_1337100) (UniProt Q8IDW1). As to the kind of experiment: PfPK6 kinase inhibitors, biochemical, TCAMS library (AID 1159586). Conditions: recombinant PfPK6, Kinase-Glo ATP depletion luminescence.
Sequence of Plasmodium falciparum protein kinase 6 (PK6, PF3D7_1337100) (Q8IDW1 1-305): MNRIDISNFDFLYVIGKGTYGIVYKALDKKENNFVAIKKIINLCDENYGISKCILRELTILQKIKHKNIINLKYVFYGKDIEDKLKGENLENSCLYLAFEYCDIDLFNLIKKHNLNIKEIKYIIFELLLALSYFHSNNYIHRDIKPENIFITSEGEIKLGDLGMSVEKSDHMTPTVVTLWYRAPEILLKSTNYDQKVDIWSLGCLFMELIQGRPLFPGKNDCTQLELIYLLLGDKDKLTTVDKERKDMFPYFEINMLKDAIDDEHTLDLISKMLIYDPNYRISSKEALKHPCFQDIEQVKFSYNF
Assay [7] concerns the target Protein kinase 7 (PK7), Plasmodium falciparum 3D7 (PF3D7_0213400) (UniProt Q7YTF7). As to the kind of experiment: inhibition of Plasmodium PK7 catalytic activity – biochemical, TCAMS antimalarial set, Kinase-Glo luminescence (AID 1159587). The settings on record: recombinant PfPK7, Kinase-Glo ATP depletion luminescence.
For assay [8], the target named is Calcium-dependent protein kinase 4 (Plasmodium falciparum (isolate 3D7)) (UniProt Q8IBS5). The experiment in a line: PfCDPK4 kinase inhibitors, biochemical, TCAMS library (AID 1159588; cut-off not given, nearly all actives have IC50 up to about 0.91 µM). Conditions: recombinant PfCDPK4, Kinase-Glo ATP depletion luminescence.
Sequence of Calcium-dependent protein kinase 4 (Plasmodium falciparum (isolate 3D7)) (Q8IBS5 whole entry, looked up): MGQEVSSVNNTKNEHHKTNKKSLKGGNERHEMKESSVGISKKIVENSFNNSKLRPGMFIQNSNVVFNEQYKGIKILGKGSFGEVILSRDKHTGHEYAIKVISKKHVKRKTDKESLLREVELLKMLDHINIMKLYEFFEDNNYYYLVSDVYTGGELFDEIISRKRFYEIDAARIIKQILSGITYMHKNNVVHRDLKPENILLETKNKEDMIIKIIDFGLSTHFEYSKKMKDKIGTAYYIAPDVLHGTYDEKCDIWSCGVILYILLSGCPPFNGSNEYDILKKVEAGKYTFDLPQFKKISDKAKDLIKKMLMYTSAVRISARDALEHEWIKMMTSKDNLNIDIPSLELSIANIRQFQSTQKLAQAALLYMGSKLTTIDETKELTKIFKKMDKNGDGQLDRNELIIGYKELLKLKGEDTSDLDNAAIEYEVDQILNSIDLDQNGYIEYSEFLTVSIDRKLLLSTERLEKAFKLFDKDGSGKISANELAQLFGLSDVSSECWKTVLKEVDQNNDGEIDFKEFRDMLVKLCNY

“And” between values parts separate entries of the source, which are not always exact repeats. Equal values may be shown once. For part of these data: Results with a measured potency or affinity are listed apart. Where a structure was tested more than once in an assay, its records may differ in their call. The source made the active and inactive calls. Unless noted, the rule behind the calls is not given here.

Sequence of Protein kinase 7 (PK7), Plasmodium falciparum 3D7 (PF3D7_0213400) (Q7YTF7 1-343): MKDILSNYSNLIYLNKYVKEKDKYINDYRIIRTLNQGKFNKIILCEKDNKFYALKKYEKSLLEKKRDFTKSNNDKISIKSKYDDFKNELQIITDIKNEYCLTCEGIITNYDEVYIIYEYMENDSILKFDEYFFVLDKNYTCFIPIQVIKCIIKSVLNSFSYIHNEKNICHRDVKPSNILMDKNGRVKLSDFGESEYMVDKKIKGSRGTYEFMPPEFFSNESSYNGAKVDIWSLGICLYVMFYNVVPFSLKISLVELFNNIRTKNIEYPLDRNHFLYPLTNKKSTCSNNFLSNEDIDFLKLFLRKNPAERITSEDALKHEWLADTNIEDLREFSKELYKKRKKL

In the case of `O=C(NC1CCN(CCc2c[nH]c3ccc(F)cc23)CC1)c1ncc(-c2ccccc2)[nH]1`, the figures for the growth inhibition in assay [1] and in assay [4] were 69% (active) and 102% (active), respectively. In addition, the inhibition was -3% (inactive) in assay [2] and -1% (inactive) in assay [3]. Further, the outcome in assay [5], in assay [6], in assay [7] and in assay [8] was inactive.

With `CC(Cc1ccc(OCCCCOc2ccccc2)cc1)NCCCN1CCOCC1` (stereo not drawn), the growth inhibition in assay [1] was 78% (active); in assay [4], 98% (active). The values for the inhibition in assay [2] and in assay [3] were 98% (active) and -2% (inactive), respectively. The result in assay [5], in assay [6], in assay [7] and in assay [8] was inactive.

On to `O=C(/C=C/c1ccccc1O)NC1CCC(CN2CCC(c3c[nH]c4ccccc34)CC2)CC1` (stereo not drawn), for which the growth inhibition in assay [1] was 73% (active) and 45% (inactive); in assay [4], 101% (active) and 103% (active). Further, the inhibition in assay [2] is 11% (inactive) and 22% (inactive); in assay [3], -1% (inactive) and 5% (inactive). Besides, the outcome in assay [5], in assay [6], in assay [7] and in assay [8] was inactive.

Take `CC[C@H]1CN2CC[C@H]1C[C@H]2[C@H](O)c1cc(-c2ccccc2C)nc2ccc(OC)cc12`: the growth inhibition in assay [1] is 98% (active); in assay [4] it was 100% (active). The inhibition in assay [2] is 16% (inactive); in assay [3] it was 2% (inactive). Besides, the outcome in assay [5], in assay [6], in assay [7] and in assay [8] was inactive.

In the case of `C=Cc1cc(OC)c2c(c1)c(=O)oc1c2cc(OC)c2c(O)ccc([C@H]3O[C@H]([C@@H](C)O)[C@H](O)[C@H]3O)c21`, the figures for the growth inhibition in assay [1] and in assay [4] were 41% (inactive) and 95% (active), respectively. The inhibition is 33% (inactive) in assay [2] and 0% (inactive) in assay [3]. Further, the result in assay [5], in assay [6], in assay [7] and in assay [8] was inactive.

`COC(=O)c1ccc(CC(C)NCC(O)c2cccc(C(F)(F)F)c2)cc1C` (stereo not drawn): the values for the growth inhibition in assay [1] and in assay [4] were 74% (active) and 93% (active), respectively. Further, the inhibition in assay [2] is 6% (inactive); in assay [3], 2% (inactive). Further, the result in assay [5], in assay [6], in assay [7] and in assay [8] was inactive.

On to `CC[C@H]1CN2CC[C@@H]1C[C@H]2[C@H](O)c1cc(N2CCSCC2)nc2ccc(OC)cc12`, for which the growth inhibition is 98% (active) in assay [1] and 99% (active) in assay [4]. The inhibition in assay [2] was 2% (inactive); in assay [3], 1% (inactive). Also, the result in assay [5], in assay [6], in assay [7] and in assay [8] was inactive.

With `COC(=O)c1ccc(CC(C)NCC(O)c2ccc(F)c(Cl)c2)cc1` (stereo not drawn), the growth inhibition in assay [1] was 78% (active); in assay [4] it was 98% (active). Moreover, the figures for the inhibition in assay [2] and in assay [3] were -4% (inactive) and -7% (inactive), respectively. The outcome in assay [5], in assay [6], in assay [7] and in assay [8] was inactive.

Turning to `c1ccc(C(OCCC2CCN(Cc3cccnc3)CC2)c2ccccc2)cc1`, the growth inhibition in assay [1] is 98% (active); in assay [4], 99% (active). In addition, the figures for the inhibition in assay [2] and in assay [3] were 12% (inactive) and 5% (inactive), respectively. The result in assay [5], in assay [6], in assay [7] and in assay [8] was inactive.

Take `CC[C@H]1CN2CC[C@H]1C[C@H]2[C@H](O)c1cc(N2CCCC(C(=O)N(CC)CC)C2)nc2ccc(OC)cc12` (stereo partly drawn): the growth inhibition is 99% (active) in assay [1] and 101% (active) in assay [4]. For the same compound, the inhibition is -13% (inactive) in assay [2] and -2% (inactive) in assay [3]. In addition, the outcome in assay [5], in assay [6], in assay [7] and in assay [8] was inactive.

`Cc1cc(NC(=O)[C@H](CC(C)C)Nc2ccc(C#N)c3ccccc23)ccc1F`: the growth inhibition in assay [1] was 88% (active); in assay [4], 95% (active). For the same compound, the inhibition is 35% (inactive) in assay [2] and 3% (inactive) in assay [3]. For the same compound, the result in assay [5], in assay [6], in assay [7] and in assay [8] was inactive.

With `O=C(C=Cc1ccc([N+](=O)[O-])cc1)NC1CCC(CN2CCC(c3c[nH]c4ccccc34)CC2)CC1` (stereo not drawn), the growth inhibition was 61% (active) and 81% (active) in assay [1]; 102% (active) and 101% (active) in assay [4]. Also, the inhibition is 30% (inactive) and 34% (inactive) in assay [2]; -3% (inactive) in assay [3]. For the same compound, the outcome in assay [5], in assay [6], in assay [7] and in assay [8] was inactive.

With `Cc1ccc(C2(O)C[C@H]3CC[C@@H](C2)N3C)cc1` (stereo partly drawn), the values for the growth inhibition in assay [1] and in assay [4] were 16% (inactive) and 92% (active), respectively. Besides, the inhibition is -6% (inactive) in assay [2] and -4% (inactive) in assay [3]. For the same compound, the outcome in assay [5], in assay [6], in assay [7] and in assay [8] was inactive.

For the compound `O=C(C=Cc1ccc(F)c(Br)c1)N1CCC(CN2CCC(c3c[nH]c4ccccc34)CC2)CC1`, the growth inhibition in assay [1] was 9% (inactive); in assay [4], 100% (active). For the same compound, the inhibition in assay [2] is 39% (inactive); in assay [3], -3% (inactive). The outcome in assay [5], in assay [6], in assay [7] and in assay [8] was inactive.

As for `CNC(=O)c1ccc2[nH]cc(C3CCN(CC4CCC(NC(=O)/C=C/c5ccc(Cl)c(Cl)c5)CC4)CC3)c2c1` (stereo not drawn), the results for the growth inhibition in assay [1] and in assay [4] were 90% (active) and 100% (active), respectively. Further, the figures for the inhibition in assay [2] and in assay [3] were -1% (inactive) and -7% (inactive), respectively. In addition, the result in assay [5], in assay [6], in assay [7] and in assay [8] was inactive.

As to `CC[C@H]1CN2CC[C@H]1C[C@H]2[C@H](O)c1cc(-c2ccc3ccccc3c2)nc2ccc(OC)cc12`, the growth inhibition in assay [1] and in assay [4] was 99% (active) each time. Besides, the figures for the inhibition in assay [2] and in assay [3] were 49% (inactive) and -3% (inactive), respectively. Also, the result in assay [5], in assay [6], in assay [7] and in assay [8] was inactive.

Turning to `CC(=O)Nc1ccc(CN2CCC(N(C)c3cc(NC(=O)c4ccc(F)cc4)ccn3)CC2)cc1`, the growth inhibition was 5% (inactive) in assay [1] and 95% (active) in assay [4]. In addition, the inhibition in assay [2] was 0% (inactive); in assay [3], -1% (inactive). Besides, the result in assay [5], in assay [6], in assay [7] and in assay [8] was inactive.

For the compound `CCCCCc1cc(O)c2c3c(c(=O)oc2c1)CN(C)CC3`, the growth inhibition is 99% (active) in assay [1] and 101% (active) in assay [4]. Moreover, the inhibition in assay [2] and in assay [3] was 4% (inactive) throughout. The outcome in assay [5], in assay [6], in assay [7] and in assay [8] was inactive.

As to `CN1CC=C(c2csc3ccc(NC(=O)Nc4ccc(-c5ccncc5)c(Cl)c4)cc23)CC1`, the growth inhibition in assay [1] is 101% (active); in assay [4] it was 102% (active). The results for the inhibition in assay [2] and in assay [3] were 10% (inactive) and 6% (inactive), respectively. For the same compound, the result in assay [5], in assay [6], in assay [7] and in assay [8] was inactive.

For `CCCc1c(C(=O)NC2CCC(CN3CCC(c4c[nH]c5ccccc45)CC3)CC2)cnn1-c1c(Cl)cc(Cl)cc1Cl` (stereo not drawn), the growth inhibition was 49% (inactive) in assay [1] and 100% (active) in assay [4]. The figures for the inhibition in assay [2] and in assay [3] were 41% (inactive) and -5% (inactive), respectively. For the same compound, the result in assay [5], in assay [6], in assay [7] and in assay [8] was inactive.

Regarding `O=C1COc2ccccc2N1CCN1CCC(NCc2ccc(-c3cccs3)cc2)CC1`, the growth inhibition in assay [1] was 18% (inactive); in assay [4] it was 87% (active). Further, the inhibition is 37% (inactive) in assay [2] and -4% (inactive) in assay [3]. Further, the result in assay [5], in assay [6], in assay [7] and in assay [8] was inactive.

One may read the inhibition as the relative decrease from the control value, in per cent.
